Source: PubChem
RGS16-Gao HTS: regulators of human RGS16-Galphao interaction; O15492+P09471; bead-based flow cytometry RGS16-Galphao binding, fluorescence; actives lie on both sides; binding response (% of control), % at 10 µM; 220,000 compounds, 0.38% hits; AID 1441;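 also: Galphao activated by GDP with aluminum fluoride before binding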
Avidin bead fluor: avidin bead compound fluorescence profile; Avidin beads, compound fluorescence 488/530 nm, flow cytometry; stronger effect = higher value; fluorescence (KMESF) at 10 µM; 220,000 compounds, 0.38% hits; AID 1775; in the data active = fluorescence above about 47
RGS8-Gao: modulates binding of RGS8 to human Galphao | P09471 | multiplexed bead flow cytometry; actives lie on both sides | response (percent of control binding), % at 10 µM | 220,000 compounds, 0.34% hits | AID 1423; in the data active = response below about 60% or above about 140%; inactive = in between;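 also: Galphao activated as the GDP aluminium fluoride complex binding bead-coupled RGS8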
Target sequence (P09471 whole entry, looked up): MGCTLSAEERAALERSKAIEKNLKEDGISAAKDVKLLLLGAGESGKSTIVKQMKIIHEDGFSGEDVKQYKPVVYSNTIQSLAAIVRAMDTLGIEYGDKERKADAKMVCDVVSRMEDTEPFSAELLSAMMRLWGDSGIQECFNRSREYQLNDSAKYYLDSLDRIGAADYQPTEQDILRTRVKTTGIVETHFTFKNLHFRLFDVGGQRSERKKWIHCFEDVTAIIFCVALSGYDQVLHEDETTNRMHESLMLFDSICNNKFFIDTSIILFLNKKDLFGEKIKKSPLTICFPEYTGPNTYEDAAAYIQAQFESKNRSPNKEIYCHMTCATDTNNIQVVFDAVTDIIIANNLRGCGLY
RGS4-Gao reg: modulates binding of RGS4 to human Galphao; P09471; Multiplexed bead flow cytometry; actives lie on both sides; binding response (% of control), % at 10 µM; 220,000 compounds, 0.33% hits; in the data active = binding response below about 49% or above about 150%; inactive = in between;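 also: fluorescent Galphao activated with aluminum fluoride binding bead-coupled RGS4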
GSH bead fluor: GSH bead compound fluorescence profile; GSH beads flow cytometry, compound fluorescence 488/530 nm; stronger effect = higher value; fluorescence (KMESF) at 10 µM; 190,000 compounds, 0.25% hits; in the data active = fluorescence above about 89;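 also: glutathione beads carrying GST-tagged Bcl family fusion proteins plus one bare bead set; values are compound well signal with DMSO vehicle wells as background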
RGS7-Gao: human RGS7-Galphao interaction regulation. AID 1439. 220,000 compounds, 0.35% hits. Multiplexed bead flow cytometry, RGS7-Galphao binding; actives lie on both sides. binding response (% of control), % at 10 µM; in the data active = binding response below about 49% or above about 150%; inconclusive = no clear call, values can overlap the other calls; inactive = in between;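 also: fluorescent Galphao held in activated GDP-AlF4 state binding bead-coupled RGS7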
RGS4-Gao HTS: RGS4-Galphao interaction regulator (human) | shares compounds with RGS16-Gao HTS | multiplexed bead flow cytometry, RGS–Galpha-o binding | RGS4–Galpha-o binding response, % at 10 µM | 1,600 compounds, 99% hits | AID 1504;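 also: fluorescently labeled Galpha-o bound to GDP with aluminium fluoride binding biotinylated RGS beads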
Avidin counter: counter-screen: compounds disrupting biotin binding to avidin beads; shares compounds with RGS16-Gao HTS; streptavidin beads, fluorescein-biotin binding, flow cytometry; inhibition, % at 10 µM; 1,700 tested, under 10 active;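 active = inhibition above 50%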;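 also: median green fluorescence of gated singlet beads compared with DMSO control wells; 0% = DMSO wells and 100% = complete loss of bead fluorescence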
RGS8-Gao single: RGS8-Galphao interaction regulation, single point confirmation; bead-based flow cytometry RGS8-Galphao binding, fluorescence; actives lie on both sides; AID 1836; 1,700 compounds, 3% hits; shares compounds with RGS16-Gao HTS; binding response (% of control), % at 10 µM; in the data active = binding response below about 72% or above about 130%; inactive = in between;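 also: Galphao activated as GDP AlF4 complex before binding bead RGS8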
RGS7-Gao single: RGS7-Galphao interaction regulation, single point confirmation. 1,700 compounds, 7.8% hits. bead-based flow cytometry RGS7-Galphao binding; actives lie on both sides. AID 1837. response (percent of control binding), % at 10 µM. shares compounds with RGS16-Gao HTS; in the data active = response below about 75% or above about 130%; inactive = in between;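 also: fluorescent Galphao activated with GDP and aluminum fluoride binding bead-coupled RGS7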
RGS16-Gao conf: RGS16-Galphao interaction regulation, single point confirmation; shares compounds with RGS16-Gao HTS; bead-based flow cytometry, RGS16-Galphao binding; actives lie on both sides; response (% of control binding), % at 10 µM; 1,700 compounds, 4% hits; AID 1838; in the data active = response below about 74% or above about 130%; inactive = in between;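 also: Galphao activated as the GDP aluminium fluoride complex binding bead-coupled RGS16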
RGS4-Gao confirm: RGS4-Galphao interaction regulation, single point confirmation. shares compounds with RGS16-Gao HTS. RGS4-Galphao binding, multiplexed bead flow cytometry; actives lie on both sides. binding response (% of control), % at 10 µM. 1,700 compounds, 4% hits; in the data active = binding response below about 74% or above about 130%; inactive = in between
RGS19-Gao single: RGS19-Galphao interaction regulation, single point confirmation; shares compounds with RGS16-Gao HTS; bead-based flow cytometry RGS19-Galphao binding; actives lie on both sides; response (percent of control binding), % at 10 µM; 1,700 compounds, 5% hits; AID 1841; in the data active = response below about 50% or above about 160%; inactive = in between;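 also: 100% = no compound control and 0% = blank background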
Target sequence (P09471 whole entry, looked up): as above
Target sequence (P49795 whole entry, looked up): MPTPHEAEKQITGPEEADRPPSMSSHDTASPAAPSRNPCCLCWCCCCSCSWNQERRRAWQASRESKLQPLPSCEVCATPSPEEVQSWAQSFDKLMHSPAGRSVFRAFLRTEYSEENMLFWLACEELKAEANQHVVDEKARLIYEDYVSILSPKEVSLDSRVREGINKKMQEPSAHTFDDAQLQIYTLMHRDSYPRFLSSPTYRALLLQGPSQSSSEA
The depositor's hits bear a star; ? = inconclusive; / = not tested or not shown; [ ] = dose if it differs, or a comment. A selection: hits, their analogues and other compounds. The true share with any hit is near 1.2%. Unless noted, no rule for the calls is given here.

SMILES | RGS16-Gao HTS | Avidin bead fluor | RGS8-Gao | RGS4-Gao reg | GSH bead fluor | RGS7-Gao | RGS4-Gao HTS | Avidin counter | RGS8-Gao single | RGS7-Gao single | RGS16-Gao conf | RGS4-Gao confirm | RGS19-Gao single
O=C1CC(/C=C/c2ccncc2)=Nc2ccccc2N1 | 96 | 99* | 96 | 117 | 24 | 162*[activator] | 117* | -2 | 102 | 100 | 103 | 102 | 89
O=C(OCC(=O)C12CC3CC(CC(C3)C1)C2)c1cccnc1Cl | 101 | 10 | 103 | 98 | / | 97 | / | / | / | / | / | / | /
CCc1c(C(=O)Nc2ccccc2)c(C)[nH]c(=S)c1C#N | -59* | 6 | 69 | 99 | 8 | 102 | 99* | 2 | 81 | 130*[activator] | 79 | 100 | 84
CCN(C(=O)Cn1c(=O)n(-c2cc(OC)c(OC)c(OC)c2)c(=O)c2ccccc21)c1cccc(C)c1 | 98 | 9 | 100 | 98 | 25 | 101 | / | / | / | / | / | / | /
O=C(COc1ccc(Cl)cc1Cl)OCC(=O)N1CCCc2ccccc21 | 144 | 8 | 106 | 105 | 10 | 107 | / | / | / | / | / | / | /
O=C(Cn1nnc(-c2ccc(Cl)cc2)n1)NCc1ccco1 | 91 | 6 | 96 | 93 | 12 | 95 | / | / | / | / | / | / | /
Cc1ccc(-c2nn[nH]n2)cc1 | / | / | / | / | 19 | / | / | 3 | 92 | 91 | 93 | 95 | 71
COc1ccc(CNc2nc(NCc3ccc(OC)cc3)n(C(=O)c3ccccc3[N+](=O)[O-])n2)cc1 | 103 | 34 | 101 | 100 | 19 | 99 | / | / | / | / | / | / | /
COc1ccc(C(CC(=O)Nc2ccccc2OC)n2cccc2)cc1 (configuration not stated) | 15* | 8 | 75 | 93 | 4 | 88 | 93* | -2 | 102 | 102 | 103 | 103 | 102
O=C(Nc1cc(Cl)ccc1N1CCOCC1)c1cccnc1Cl | 101 | 4 | 102 | 99 | / | ? | / | / | / | / | / | / | /
O=c1cc2oc3cc(O)c(O)cc3c(-c3ccccc3O)c-2cc1O | 86 | 2 | 87 | 90 | / | ? | / | / | / | / | / | / | /
CCN(CCCNC(=O)CN(C)S(=O)(=O)c1cccc2nsnc12)c1cccc(C)c1 | / | / | / | / | 39 | / | / | 4 | 104 | 103 | 101 | 101 | 106
O=S1(=O)CC2N=C(N(Cc3c(F)cccc3Cl)c3ccccc3F)SC2C1 (configuration not stated) | 11* | -2 | 17* | 19* | 20 | 12* | / | 1 | 102 | 98 | 104 | 102 | 98
O=C(NCc1ccccc1)Nc1cccn(Cc2ccccc2Cl)c1=O | 103 | 11 | 100 | 103 | 14 | 105 | / | / | / | / | / | / | /
Cc1cc(NC(=O)c2ccc(C)s2)n(-c2nc3ccccc3[nH]2)n1 | 0.3* | -2 | 12* | 14* | 6 | 13* | / | 0 | 95 | 87 | 90 | 92 | 92
COC(=O)CCC(=O)NNC(=O)CCCOc1ccc(Cl)cc1Cl | 102 | 13 | 105 | 100 | 10 | 102 | / | / | / | / | / | / | /
O=C1NC(SCCCF)=N/C1=C/c1ccc(-n2cncn2)cc1 | 104 | 8 | 101 | 97 | / | ? | / | / | / | / | / | / | /
CC(=O)COC(=O)CNC(=O)c1ccc(Br)cc1 | / | 2 | 167*[activator] | 138 | 33 | 137 | 138* | / | / | / | / | / | /
CCN1C(=O)C(CC(=O)Nc2ccc(OC)cc2)N(Cc2ccco2)C1=S (configuration not stated) | 308 | 11 | 143*[activator] | 116 | 22 | 105 | 116* | -1 | 99 | 90 | 96 | 96 | 77
Cc1cc(C)c2c(=O)n(CC(=O)Nc3ccc(Cl)cc3)sc2n1 | 12* | 5 | 67 | 101 | / | ? | 101* | 1 | 68* | 108 | 15* | 96 | 17*
C[C@@H](C(=O)N[C@@H](Cc1c[nH]c2ccccc12)C(=O)O)n1nnc2ccccc2c1=O | 107 | 11 | 105 | 103 | / | ? | / | / | / | / | / | / | /
CC(C)(C)c1nc(NCCN2CCOCC2)c2nnn(Cc3ccccc3Cl)c2n1 | 342 | 7 | 153*[activator] | 129 | 55 | 125 | 129* | 10 | 99 | 70* | 92 | 77 | 84
N#CC1=C(N)N(c2ccccc2)C2=C(C(=O)CCC2)C1c1ccsc1 (configuration not stated) | 16* | 2 | 85 | 96 | 52 | 95 | 96* | 1 | 102 | 103 | 103 | 108 | 105
C/C(=C\c1ccccc1)C(=O)NCc1ccco1 | 98 | 8 | 101 | 104 | 17 | 102 | / | / | / | / | / | / | /
Cn1nnnc1SCC1=C(C(=O)O)N2C(=O)[C@@H](NC(=O)[C@H](O)c3ccccc3)[C@H]2SC1 | / | / | / | / | 16 | / | / | / | / | / | / | / | /
CC(=O)NC1(c2ccc(F)cc2)CCN(C(=O)Nc2ccc(F)cc2F)CC1 | 98 | 9 | 101 | 100 | 27 | 99 | / | / | / | / | / | / | /
C=CCOC(=O)C(=O)/C=C/c1c(C)n(C)n(-c2ccccc2)c1=O | 132 | 5 | 107 | 150*[activator] | 20 | 154*[activator] | / | 0 | 102 | 106 | 104 | 105 | 99
O=C1NCC(O)=C1C=NC12CC3CC(CC(C3)C1)C2 | 106 | 13 | 107 | 102 | 30 | 100 | / | 1 | 101 | 100 | 100 | 100 | 91
Cc1nc2ccc(NC(=O)N(C(C)C)C(C)C)cc2s1 | 124 | 82* | 108 | 98 | 12 | 169*[activator] | 98* | 1 | 102 | 102 | 101 | 99 | 104
